Assay results: PubChem BioAssay
Values joined by “and” are separate entries in the source; they are usually repeats but may differ in a detail not shown here. Equal values may be shown once. Active and inactive are the calls of the source.

Experiments:
[1] = system: PRMT1 (protein arginine N-methyltransferase 1); experiment: PRMT1 binders on small-molecule microarrays, primary screen, biochemical, small-molecule microarray, 635 nm fluorescence (AID 1088); settings: small-molecule microarray binding, higher = more signal;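 further: binding of Prmt1 protein to compounds spotted on small-molecule microarray slides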
[2] = yeast growth modulation, basal conditions, primary screen, YJM789 clinical isolate, OD600, 24 h (AID 1089);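 further: growth of clinical yeast isolate S. cerevisiae YJM 789 seeded 1000 cells per well; test concentration not given here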; settings: S. cerevisiae YJM789 growth; higher = more signal, called active from +8 up or from −8 down unless noted
[3] = fission yeast growth modulation, primary screen, strain 972, OD600, 24 h, no modulator (AID 1090);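 further: basal condition with compound alone and no growth modifier present; test concentration not given here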; settings: S. pombe 972 growth; higher = more signal, called active from +8 up or from −8 down unless noted
[4] = S. cerevisiae growth modulation with rapamycin, primary screen, strain BY4716, OD600, 96 h (AID 1091); settings: higher = more signal, called active from +8 up or from −8 down unless noted; further: test concentration not given here
[5] = target: Torsin-1A-interacting protein 2 (Homo sapiens) (UniProt Q8NFQ8); experiment: LULL1 binders on small-molecule microarray, primary screen, cell lysate, human LULL1 lysate, 635/667 nm fluorescence (AID 1092); settings: hLULL1 lysate binding, 635 nm fluorescence, higher = more signal;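 further: probe is lysate of COS7 cells overexpressing human LULL1; score merges per-feature 667 nm fluorescence with signal-to-noise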
Chain of Torsin-1A-interacting protein 2 (Homo sapiens) (Q8NFQ8 whole entry, looked up): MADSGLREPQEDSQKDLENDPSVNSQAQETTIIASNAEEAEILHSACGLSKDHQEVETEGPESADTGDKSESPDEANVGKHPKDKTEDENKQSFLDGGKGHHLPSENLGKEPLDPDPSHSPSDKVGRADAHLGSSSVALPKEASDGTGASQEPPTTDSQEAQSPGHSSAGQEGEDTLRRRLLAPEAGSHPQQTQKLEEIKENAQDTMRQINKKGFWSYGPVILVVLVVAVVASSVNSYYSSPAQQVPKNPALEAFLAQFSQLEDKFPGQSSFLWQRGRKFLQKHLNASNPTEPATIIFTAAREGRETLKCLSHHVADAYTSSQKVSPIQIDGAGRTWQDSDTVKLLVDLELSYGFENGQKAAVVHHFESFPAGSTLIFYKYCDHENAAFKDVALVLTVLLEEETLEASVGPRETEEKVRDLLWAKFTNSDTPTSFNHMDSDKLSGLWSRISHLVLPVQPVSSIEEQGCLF

[6] = E. coli growth modulation, two-sided OD650, primary screen, E. coli filamentation project, strain DRC41, 24 h (AID 1093); settings: OD650, 24 h; higher = more signal, called active from +8 up or from −8 down unless noted;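 further: MC1000 strain lacking acrAB efflux and sulA so SOS filamentation is blocked; test concentration not given here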
[7] = small-molecule microarray binders of probe aLefty2, primary screen, biochemical, biotinylated probe, 635/667 nm fluorescence (AID 1094); settings: higher = more signal; small-molecule microarray, probe aLefty2, fluorescence unless noted;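 further: score merges spot fluorescence near 667 nm with spot signal-to-noise ratio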
[8] = system: Noggin (protein binding on small-molecule microarray); experiment: Noggin binders on small-molecule microarray, primary screen, biochemical, 635/667 nm fluorescence (AID 1095); settings: 635 nm fluorescence, higher = more signal;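 further: score merges 667 nm feature fluorescence with signal to noise over triplicate slides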
[9] = target: Neurogenic locus notch homolog protein 3 (Homo sapiens) (UniProt Q9UM47); experiment: NOTCH3 binders on small-molecule microarray, primary screen, biochemical, 635/667 nm fluorescence (AID 1096); settings: NOTCH3 binding, 635 nm fluorescence, higher = more signal
Chain of Neurogenic locus notch homolog protein 3 (Homo sapiens) (Q9UM47 whole entry, looked up): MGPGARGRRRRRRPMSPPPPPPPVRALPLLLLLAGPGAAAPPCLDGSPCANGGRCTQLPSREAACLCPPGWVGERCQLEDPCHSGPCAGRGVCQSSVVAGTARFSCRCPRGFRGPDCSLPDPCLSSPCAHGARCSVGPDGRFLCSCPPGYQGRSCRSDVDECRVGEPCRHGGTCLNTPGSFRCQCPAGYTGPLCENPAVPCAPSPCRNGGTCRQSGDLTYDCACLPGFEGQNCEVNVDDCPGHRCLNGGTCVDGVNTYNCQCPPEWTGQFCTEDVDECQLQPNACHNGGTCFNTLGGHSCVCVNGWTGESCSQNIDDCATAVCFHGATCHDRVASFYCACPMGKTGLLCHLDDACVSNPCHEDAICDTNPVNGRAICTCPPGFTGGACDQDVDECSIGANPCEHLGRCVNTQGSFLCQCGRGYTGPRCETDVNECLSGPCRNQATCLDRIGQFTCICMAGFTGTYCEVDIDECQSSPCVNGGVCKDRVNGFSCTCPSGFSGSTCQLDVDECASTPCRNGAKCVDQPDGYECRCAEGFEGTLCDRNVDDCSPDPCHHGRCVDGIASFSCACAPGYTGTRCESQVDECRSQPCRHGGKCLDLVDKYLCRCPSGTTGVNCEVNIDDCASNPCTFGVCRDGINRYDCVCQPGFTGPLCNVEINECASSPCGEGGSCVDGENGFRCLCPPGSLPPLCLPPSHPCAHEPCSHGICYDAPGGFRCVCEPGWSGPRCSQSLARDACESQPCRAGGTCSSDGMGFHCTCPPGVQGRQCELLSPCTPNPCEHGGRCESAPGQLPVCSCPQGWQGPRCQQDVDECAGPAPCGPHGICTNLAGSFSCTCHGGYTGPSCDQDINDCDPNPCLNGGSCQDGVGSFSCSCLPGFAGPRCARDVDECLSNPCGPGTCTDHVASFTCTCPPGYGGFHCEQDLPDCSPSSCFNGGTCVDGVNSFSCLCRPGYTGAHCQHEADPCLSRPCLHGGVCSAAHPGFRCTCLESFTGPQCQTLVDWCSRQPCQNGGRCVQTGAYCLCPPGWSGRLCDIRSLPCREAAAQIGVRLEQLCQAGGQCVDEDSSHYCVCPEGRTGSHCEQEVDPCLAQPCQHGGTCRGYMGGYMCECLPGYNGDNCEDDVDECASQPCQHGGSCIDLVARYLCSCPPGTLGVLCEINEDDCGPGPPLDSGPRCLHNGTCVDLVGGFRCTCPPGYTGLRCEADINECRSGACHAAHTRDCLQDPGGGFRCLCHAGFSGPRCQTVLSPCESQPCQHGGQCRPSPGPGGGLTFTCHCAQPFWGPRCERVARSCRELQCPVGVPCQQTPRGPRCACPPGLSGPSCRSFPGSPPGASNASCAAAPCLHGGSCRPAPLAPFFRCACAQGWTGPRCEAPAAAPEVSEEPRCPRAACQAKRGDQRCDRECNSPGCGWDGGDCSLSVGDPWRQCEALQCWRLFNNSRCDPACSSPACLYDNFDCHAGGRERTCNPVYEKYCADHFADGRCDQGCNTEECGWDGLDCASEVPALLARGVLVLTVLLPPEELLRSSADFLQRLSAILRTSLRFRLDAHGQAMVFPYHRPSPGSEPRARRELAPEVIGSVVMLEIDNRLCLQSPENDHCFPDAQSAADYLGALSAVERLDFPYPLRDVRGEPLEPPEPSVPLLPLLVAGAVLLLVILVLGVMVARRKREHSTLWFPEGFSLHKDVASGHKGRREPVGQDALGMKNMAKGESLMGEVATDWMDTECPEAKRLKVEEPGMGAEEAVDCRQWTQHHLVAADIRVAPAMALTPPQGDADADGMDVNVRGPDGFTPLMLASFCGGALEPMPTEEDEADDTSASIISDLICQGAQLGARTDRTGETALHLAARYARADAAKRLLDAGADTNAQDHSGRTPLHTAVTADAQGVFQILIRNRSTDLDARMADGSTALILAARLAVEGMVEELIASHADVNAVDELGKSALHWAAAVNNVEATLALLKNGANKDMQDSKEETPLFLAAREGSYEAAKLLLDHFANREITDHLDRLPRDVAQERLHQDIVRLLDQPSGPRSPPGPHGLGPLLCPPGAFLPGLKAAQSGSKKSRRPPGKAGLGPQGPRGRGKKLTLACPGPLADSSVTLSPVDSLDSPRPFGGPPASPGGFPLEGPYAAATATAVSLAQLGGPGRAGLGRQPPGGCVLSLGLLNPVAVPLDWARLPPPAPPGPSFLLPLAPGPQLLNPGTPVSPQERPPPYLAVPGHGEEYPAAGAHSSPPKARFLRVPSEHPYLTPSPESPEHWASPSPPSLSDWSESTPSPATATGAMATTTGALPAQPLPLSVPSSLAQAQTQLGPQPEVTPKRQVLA

[10] = small-molecule microarray binders of probe aEGFR, primary screen, biochemical, biotinylated probe, 635/667 nm fluorescence (AID 1097); settings: higher = more signal; small-molecule microarray, probe aEGFR, fluorescence unless noted;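 further: probe is a biotinylated anti-EGFR antibody binding compounds printed on slides; score combines fluorescence near 667 nm and signal to noise of each spot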

| Compound | composite z-score [1] | z-score [2] | z-score [3] | z-score [4] | composite z-score [5] | z-score [6] | composite z-score [7] | composite z-score [8] | composite z-score [9] | composite z-score [10] |
| --- | --- | --- | --- | --- | --- | --- | --- | --- | --- | --- |
| COC(=O)[C@H]1C(=O)c2ccccc2O[C@@](C(=O)OC)(c2ccccc2)[C@@H]1c1ccccc1 | -1.47 | -0.644 (inactive) | -1.77 (inactive) | 0.225 (inactive) | -0.565 | 0.161 (inactive) | -0.159 | -0.054 | -1.01 | -0.0093 |
| COC(=O)NCC=Cc1nc(CCC=CC(=O)O[C@H]2CC3CC(=O)O[C@@H](C=CCC(C)C)C[C@@H]4CC[C@H](C)[C@@H](C[C@@H](OC)C[C@H](C2)O3)O4)co1 | -1.35 | -1.77 (inactive) | -4.74 (inactive) | -0.209 (inactive) | -0.562 | 0.162 (inactive) | -0.174 | -0.593 | -2 | -0.201 |
| COC(=O)[C@@]1(Cc2ccccc2)[C@H]2c3cc(C(=O)N(C)C)n(C)c3C[C@H]2CN1C(=O)c1ccccc1 | -0.0444 | 0.16 (inactive) | 0.923 (inactive) | 0.462 (inactive) | 3.35 | 0.0234 (inactive) | 0.402 | -0.73 | -0.0403 | -0.0391 |
| C[C@@H]1OC=C2[C@@H](O)[C@H]3O[C@H]3C(=O)[C@]23[C@H]1[C@H]1C2=C([C@@H](O)[C@H]4O[C@H]4C2=O)[C@@H]3O[C@@H]1C | -0.259 | -0.676 (inactive) | 0.585 (inactive) | 0.0254 (inactive) | -0.957 | -0.101 (inactive) | -0.101 | 0.195 | -0.186 | -0.0689 |
| CCCc1cc2c(n1Cc1cccc(Cl)c1)C(C)C1CN(C(=O)c3ccccc3)C(C)(C(=O)OC)C21 (stereo not given) | -0.287 | -0.319 (inactive) | 0.431 (inactive) | 0.282 (inactive) | 3.21 | -0.449 (inactive) | 0.411 | -0.146 | 1.11 | 0.118 |
| CN1CCc2nc(CO)c(CO)cc2C1 | -0.121 | 0.909 (inactive) | 0.772 (inactive) | 1.47 (inactive) | 0.277 | 0.077 (inactive) | -0.0912 | 0.543 | 0.765 | 0.0668 |
| C=C(CC1(CNP(=O)(c2ccccc2)c2ccccc2)CC1)c1ccccc1 | -0.683 | 0.0836 (inactive) | 1.79 (inactive) | -0.165 (inactive) | 1.98 | 0.0375 (inactive) | -0.0934 | -0.682 | -0.343 | -0.0493 |
| O=P(c1ccccc1)(c1ccccc1)N1CC2(CC2)CC(O)(c2ccccc2)C1 (stereo not given) | -0.25 | -1.51 (inactive) | -1.4 (inactive) | -1.9 (inactive) | 3.57 | -0.0435 (inactive) | -0.0208 | -0.62 | 0.498 | 0.066 |
| COc1cc2c(cc1O)C(C)N(C)CC2 (stereo not given) | -0.474 | 0.051 (inactive) | -2.28 (inactive) | -1.65 (inactive) | 0.0713 | 0.891 (inactive) | 0.0914 | -0.19 | -0.245 | 0.0841 |
| c1ccc(-c2cc3c(nc2-c2ccccc2)CCNC3)cc1 | -0.93 | 0.52 (inactive) | 0.538 (inactive) | 2.17 (inactive) | -0.908 | -0.0201 (inactive) | -0.0831 | 0.297 | -0.73 | -0.238 |
| COC(=O)[C@@]1(Cc2ccc(F)cc2)[C@H]2c3cc(C(=O)N(C)C)[nH]c3C[C@H]2CN1C(=O)c1ccccc1 | -0.128 | 0.531 [setting not given] (inactive) | 0.0211 [setting not given] (inactive) | 0.229 [setting not given] (inactive) | 3.23 | -0.152 [setting not given] (inactive) | 0.153 [setting not given] | -0.512 | -0.388 | -0.0573 [setting not given] |
| COc1cc2c(cc1O)C=[N+](C)CC2 | -0.592 | -1.76 (inactive) | -0.412 (inactive) | -1.25 (inactive) | -0.496 | -0.695 (inactive) | 0.0571 | 0.425 | -0.102 | -0.0967 |
| CC1N(P(=O)(c2ccccc2)c2ccccc2)CC(O)(c2ccccc2)CC12CC2 (stereo not given) | 0.453 and -1.07 | 0.401 (inactive) and -2.96 (inactive) | 0.614 (inactive) and -1.46 (inactive) | 0.973 (inactive) and 0.0418 (inactive) | 3.87 and 3.05 | -0.476 (inactive) and -0.172 (inactive) | 0.084 and 0.644 | -1.15 and -1.06 | -1.14 and -0.154 | -0.0565 and 0.174 |
| COC(=O)C1(C)C=C2C(=C(C)C(=O)C2C)CN1 (stereo not given) | -0.289 | 0.957 (inactive) | 0.437 (inactive) | 1.14 (inactive) | -0.132 | -1.5 (inactive) | -0.0175 | -1 | -1.2 | -0.139 |
| C[C@H]1O[C@H]2C3=C(C(=O)[C@@H]4O[C@@H]4[C@@H]3O)[C@@H]1[C@@H]1[C@@H](C)OC=C3[C@@H](O)[C@H]4O[C@H]4C(=O)[C@]312 | -1.42 | -1.16 (inactive) | -0.568 (inactive) | -0.584 (inactive) | -0.697 | -0.529 (inactive) | -0.166 | -0.394 | -1.62 | -0.0238 |
| C=C(CC1(C(C)NP(=O)(c2ccccc2)c2ccccc2)CC1)c1ccccc1 (stereo not given) | 0.144 | -1.47 (inactive) | -5.37 (inactive) | -3 (inactive) | 3.44 | -0.74 (inactive) | -0.119 | -0.344 | 0.673 | -0.135 |

| Compound | composite z-score [1] | z-score [2] | z-score [3] | z-score [4] | composite z-score [5] | z-score [6] | composite z-score [7] | composite z-score [8] | composite z-score [9] | composite z-score [10] |
| --- | --- | --- | --- | --- | --- | --- | --- | --- | --- | --- |
| CN1CCC(c2ccc(CO)cc2)=CC1C1CC1 (stereo not given) | 0.142 | -1.01 (inactive) | -1.39 (inactive) | 0.978 (inactive) | -0.183 | -0.409 (inactive) | -0.308 | 0.062 | -0.218 | -0.154 |
| C[C@@H]1Cc2c(cnc3c2CN(C)CC3)CO1 | -0.377 | -0.0303 (inactive) | -0.591 (inactive) | -0.582 (inactive) | -0.0214 | 0.262 (inactive) | -0.153 | 0.603 | -0.78 | 0.0255 |
| OCc1ccc(C2=CC(C3CC3)N(Cc3sc4ccccc4c3Cl)CC2)cc1 (stereo not given) | 1.56 | -0.102 (inactive) | -5.01 (inactive) | 1.47 (inactive) | 1.55 | -1.09 (inactive) | -0.0416 | 0.448 | 0.68 | -0.0493 |
| CCOC(=O)[C@H]1CC=C2C(=O)Oc3ccc(Br)cc3[C@@H]21 | 1.41 | -24.8 (active) | -16.2 (active) | -1.8 (inactive) | 2.61 | -0.369 (inactive) | -0.183 | -0.701 | 0.428 | -0.249 |
| COC(=O)[C@H]1[C@H](c2ccccc2)C(=O)[C@]2(O)c3ccccc3O[C@@]12c1ccccc1 | -0.371 | -1.36 (inactive) | -0.83 (inactive) | -0.713 (inactive) | 0.582 | 0.0043 (inactive) | -0.267 | 0.372 | 0.667 | -0.12 |
| OCc1ccc(C2=CC(c3cccs3)N(Cc3cccc(OC(F)(F)F)c3)CC2)cc1 (stereo not given) | 1.08 | -0.583 (inactive) | -3.83 (inactive) | 4.58 (inactive) | 1.1 | 0.398 (inactive) | -0.145 | 0.257 | 0.0155 | -0.1 |
| CN1CCC(c2ccc(CO)cc2)=CC1c1cccs1 (stereo not given) | -0.534 | -0.539 (inactive) | -2.27 (inactive) | 2.81 (inactive) | -1.32 | 0.358 (inactive) | -0.166 | 0.269 | 0.245 | -0.0828 |
| CCc1cc2c(nc1CC)CCN(CCC(C)=NOC)C2 | 0.766 | 0.259 (inactive) | -1.54 (inactive) | -0.21 (inactive) | 0.839 | -0.0797 (inactive) | 0.327 | 0.601 | 0.0855 | 0.0631 |
| CCCc1cc2c(n1CCO)C(C)C1CN(C(=O)c3ccccc3)C(C)(C(=O)OC)C21 (stereo not given) | -0.147 | -0.28 (inactive) | 1.08 (inactive) | 0.158 (inactive) | 2.94 | -0.0807 (inactive) | 0.851 | -0.562 | 0.386 | 0.427 |
| COC(=O)[C@@]1(Cc2ccccc2)[C@H]2c3cc(C(=O)N(C)C)[nH]c3C[C@H]2CN1C(=O)c1ccccc1 | -0.94 | 0.0969 (inactive) | 0.8 (inactive) | 0.98 (inactive) | 0.745 | -0.482 (inactive) | -0.0238 | -1.23 | -0.984 | -0.116 |
| CCCC=C(CCC)[C@@H](NP(=O)(c1ccccc1)c1ccccc1)c1ccccc1 | 0.905 | -0.564 (inactive) | 0.652 (inactive) | 0.0781 (inactive) | 0.732 | -0.431 (inactive) | -0.17 | 1.11 | 0.474 | -0.106 |
| CCOC(=O)[C@H]1CC=C2C(=O)Oc3ccccc3[C@@H]21 | -0.162 | -1.73 (inactive) | -5.83 (inactive) | -1.99 (inactive) | 1.55 | -0.0576 (inactive) | -0.134 | -1.09 | 0.0681 | -0.174 |
| CCCC[C@@H]1C[C@H]1[C@@H](NP(=O)(c1ccccc1)c1ccccc1)c1ccc(Cl)cc1 | -0.571 | -0.513 (inactive) | -10.8 (active) | 0.0654 (inactive) | 0.748 | -0.412 (inactive) | 0.195 | -1.67 | -0.582 | -0.263 |
| COC(=O)[C@H]1[C@@H](O)[C@@]2(O)c3c(OC)cc(OC)cc3O[C@@]2(c2ccc(OC)cc2)[C@@H]1c1ccccc1 | 0.002 | -0.543 (inactive) | -2.36 (inactive) | 0.118 (inactive) | 0.485 | 0.449 (inactive) | -0.221 | 0.782 | 0.708 | -0.0714 |
| CCCc1cc2c(n1Cc1ccc(C)cc1)C(C)C1CN(C(=O)c3ccccc3)C(C)(C(=O)OC)C21 (stereo not given) | 0.0451 | -1.78 (inactive) | 0.625 (inactive) | -0.689 (inactive) | 3.08 | -0.694 (inactive) | 1.02 | -0.366 | 1.11 | 0.834 |
| CCCc1cc2c(n1Cc1ccco1)C(C)C1CN(C(=O)c3ccccc3)C(C)(C(=O)OC)C21 (stereo not given) | 0.254 | -0.0941 (inactive) | -0.154 (inactive) | 0.444 (inactive) | 2.03 | -0.773 (inactive) | 0.849 | 0.025 | 1.09 | 0.337 |
